The structures appear in SMILES notation. Calls of active or inactive are those of the source. How the source made its calls: active means hit-call score of the fitted dose curve at least 0.9, where 1 is the maximum; inactive means score below 0.9.

This experiment can be described thus: CCTE_Simmons_MITO_max_resp_rate: CCTE's HepG2 Seahorse XF Respirometric Screening Assay at Maximal Respiratory State [uncoupled], Simmons Lab (AID 2284002). Particulars: actives raise or lower the signal. As to the method:
CCTE_Simmons_MITO is cell-based, respirometric assay using HepG2 cells and a Seahorse XF Analyzer to measure oxygen consumption rates over four temporal phases spanning a total of 72 minutes: pre-injection (pre-treatment), basal (following test compound injection), maximal (following FCCP uncoupler injection), and inhibited (following rotenone/antimycin A injection)CCTE_Simmons_MITO_max_resp_rate is one of 4 assay components calculated from the CCTE_Simmons_MITO assay. It is designed to make measurements of maximal respiration using a form of respirometric reporter, as detected with […] signals by Seahorse XF96 technology. Data from the assay component CCTE_Simmons_MITO_max_resp_rate was analyzed at the endpoint, CCTE_Simmons_MITO_max_resp_rate_OCR, with bidirectional fitting relative to DMSO as the negative control and baseline of activity. Using a type of respirometric reporter, measures of maximal respiration for gain or loss-of-signal activity can be used to understand cellular oxygen consumption as it relates to cellular respiration. To generalize the intended target to other relatable targets, this assay endpoint is annotated to the mitochondria intended target family, where the subfamily is respiration.
Test chemicals were administered as a titrated series of 7 concentrations from 125 nM up to 100 uM [final] prior to kinetic endpoint detection at 6 minute intervals [3 min mix followed by 3 minutes measure] for 72 minutes. Three biological replicates of technical singles were run for every chemical concentration tested. Dimethylsulfoxide [DMSO] was used as the vehicle control. The electron transport chain inhibitor fenpyroximate was used as the positive control for decreased basal respiration and was administered as a titrated series of 6 concentrations from 250 nM up to 2.75 uM [final] with technical triplicates for the top concentration only. The uncoupler 2,4-dintirophenol was used as the positive control for increased basal respiration and was administered as a titrated series of 6 concentrations from 938 nM up to 40 uM [final] with technical triplicates for the top concentration only. A Seahorse XF Analzyer is required to measure the response.
In the case of `COc1cc(C=O)cc2c1[C@H](COC(N)=O)[C@]1(OC(C)=O)ON2C[C@H]2[C@@H]1N2C(C)=O`, the compound was called inactive.
With `CCC(C)c1ccc(O)cc1` (configuration not stated), the compound was classed as inactive.
As to `Nc1ccc(N=Nc2ccccc2)cc1`, the result was inactive.
What is called AC50 is the concentration giving half of the maximal activity seen. As for `CC(C)COC(=O)c1ccccc1C(=O)OCC(C)C`, the AC50 is 50 µM (active).
The same measure, in the same setting: in the case of `[Cl-].[Cl-].[Hg+2]` it was 50 µM (active); in that of `CCCCCCCCn1sccc1=O`, 52 µM (active); in that of `CC(C)(C)C(O)(CCc1ccc(Cl)cc1)Cn1cncn1` (configuration not stated), 33.4 µM (active).
In the case of `Cc1cc(N=Nc2ccccc2C)ccc1N`, the half-maximal activity concentration (AC50) is 36.4 µM (active).
Regarding `C[C@]12C=CC3=C4CCC(=O)C=C4CC[C@H]3[C@@H]1CC[C@@H]2O`, the result was inactive.
For `CC(C)N(Cc1ccccc1)C(=O)C(C)(C)C`, the compound was classed as inactive.
With `CCC[CH2][Sn]([Cl])([CH2]CCC)[CH2]CCC`, the AC50 was 3.2 µM (active).
Same read-out and setting: in the case of `CCOC(=O)[C@]1(c2ccccc2)Oc2ccccc2[C@@H]1N` it was 31.3 µM (active).
